Bioassay records (PubChem)
PAFAH1B2 inh: blocks human PAF acetylhydrolase 1b catalytic subunit 2 | inhibition, % at 3.39 µM | recombinant PAFAH1B2, FP-rhodamine activity probe, fluorescence polarization | 340,000 compounds, 1.2% hits;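 active means inhibition above the mean of all tested compounds plus 3 SD, cut at about 24% in these data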;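 further: 0% = enzyme with DMSO and 100% = wells lacking PAFAH1B2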
PAFAH2 FP inh: PAFAH2 (human) inhibition | Q99487 | recombinant PAFAH2, FP-rhodamine activity probe, fluorescence polarization | inhibition, % at 3.39 µM | 340,000 compounds, 0.99% hits;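 active means inhibition above the mean over all tested compounds plus 3 SD, cut at about 30% in these data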;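 further: inhibitors block probe labeling of enzyme so polarization drops; 0% = enzyme with DMSO and 100% = wells lacking PAFAH2 protein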
EBNA-1 inh: blocks EBNA-1 binding to DNA; EBNA-1 DNA binding, fluorescence polarization; inhibition, % at 14.8 µM; 300,000 compounds, 0.34% hits; in the data active means inhibition above about 28%
pPAFAH FP inh: inhibitors of human plasma PAF acetylhydrolase (pPAFAH); 330,000 compounds, 1.5% hits; recombinant pPAFAH, FP-rhodamine probe fluorescence polarization; inhibition, % at 3.39 µM;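 active means inhibition above the mean inhibition across the screen plus 3 SD, cut at about 25% in these data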;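 further: inhibitors block binding of the rhodamine activity-based probe so polarization drops; 0% = enzyme with DMSO and 100% = wells lacking pPAFAH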
Target sequence (Q13093 whole entry, looked up): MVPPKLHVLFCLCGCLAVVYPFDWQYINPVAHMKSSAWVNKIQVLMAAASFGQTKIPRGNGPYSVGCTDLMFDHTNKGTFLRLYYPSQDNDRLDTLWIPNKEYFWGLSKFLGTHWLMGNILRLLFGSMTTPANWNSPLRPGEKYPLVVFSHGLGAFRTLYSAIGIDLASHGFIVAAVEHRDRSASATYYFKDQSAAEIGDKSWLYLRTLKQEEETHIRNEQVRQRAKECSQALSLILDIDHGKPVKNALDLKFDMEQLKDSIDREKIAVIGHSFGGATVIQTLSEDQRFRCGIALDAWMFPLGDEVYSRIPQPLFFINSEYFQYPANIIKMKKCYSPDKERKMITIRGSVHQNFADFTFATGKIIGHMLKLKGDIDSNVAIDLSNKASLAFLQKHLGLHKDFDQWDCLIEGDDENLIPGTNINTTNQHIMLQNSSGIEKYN
ZTA DNA inh: ZTA (EBV) inhibition in EBNA-1 counter-screen | AID 2234 | P03206 | 320,000 compounds, 0.15% hits | inhibition, % at 11 µM | ZTA-DNA binding, fluorescence polarization; in the data active means inhibition above about 33%
PAFAH1B3 inh: blocks human PAF acetylhydrolase 1B catalytic subunit 3; AID 492972; Q15102; inhibition, % at 3.39 µM; 340,000 compounds, 0.28% hits; recombinant PAFAH1B3, FP-rhodamine probe, fluorescence polarization;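 active means inhibition above the screen-wide average of all tested compounds plus 3 SD, cut at about 25% in these data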;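 further: 0% = enzyme with DMSO only and 100% = wells lacking PAFAH1B3 protein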
Numbers without * were called inactive; / = no result shown; + = active, no number. This is a sample that favours compounds with a hit; in the whole collection about 2.9% have one here.

SMILES	PAFAH1B2 inh	PAFAH2 FP inh	EBNA-1 inh	pPAFAH FP inh	ZTA DNA inh	PAFAH1B3 inh
N#CC(C#N)=c1ccc2c(c1)NC1(CCCCC1)N=2	6	18	38*	9	40*	5
CC(C)(C)C(=O)COC(=O)c1ccc2c(c1)C(=O)N(Cc1ccco1)C2=O	0	-2	0	1	-5	17
Cc1ccc(C2CC(c3ccc(F)cc3)Nc3nc(N)nn32)cc1 (configuration not stated)	6	6	-3	-3	-10	5
COc1cc(O)cc2cc3c(c(O)c12)C(=O)CC(C)(O)O3 (configuration not stated)	7	13	-1	25*	-6	19
COCCCNC1=C(Cl)C(=O)c2ccccc2C1=O	6	0	-1	2	4	9
COc1cc(C(C)=O)ccc1OCC(=O)Nc1ccc(C)c(S(=O)(=O)N2CCCCCC2)c1	6	1	/	1	-10	-1
Cn1nc(C(=O)N2CCN(S(=O)(=O)/C=C/c3ccccc3)CC2)c2ccccc2c1=O	1	-4	17	8	-20	3
Nc1ccccc1Oc1ccc2ccccc2c1	-2	-2	-2	7	-1	14
Cc1cccc(C(=O)OCN2C(=O)c3ccccc3C2=O)c1[N+](=O)[O-]	3	24	4	2	-9	2
CSc1ccc(NC(=O)C(C)N2CCN(C)CC2)cc1 (configuration not stated)	-3	0	4	4	-11	3
CN(c1cccc(NC(=O)CSc2ccc(Cl)cc2)c1)S(C)(=O)=O	49*	10	1	29*	-7	-1
COc1ccc(CC(=O)O/N=C(\N)Cc2ccc(OC)cc2)cc1	0	-3	5	7	4	0
Cc1nnc(SCC(=O)Nc2sc3c(c2C#N)CCCC3)[nH]c1=O	4	8	-14	17	-10	4
COc1ccc(/C=N/NC(=O)c2cccnc2)c2ccccc12	155*	+	6	3	-1	199*
O=C1CCN(CCc2ccccc2)CCN1CCSc1ccccc1	4	16	-11	31*	-4	7
O=C(O)c1ccc(Cl)c2c1C1C=CCC1C(c1ccccn1)N2 (configuration not stated)	/	/	13	58*	31	/
COc1ccc(N2CCN(c3ncnc4scc(-c5ccccc5)c34)CC2)cc1	3	1	-16	32*	-10	3
Cc1ccc([N+](=O)[O-])cc1NCC(=O)NN	3	2	4	7	1	7
O=C(O)CC1Sc2ccccc2NC1=O (configuration not stated)	2	9	-4	1	-10	6
O=C(Nc1ccc(S(=O)(=O)Nc2nccs2)cc1)c1c(F)c(F)c(F)c(F)c1F	-1	-5	2	2	-15	11
COc1ccccc1/C=C/C(=O)OCC(=O)NNC(=O)c1ccccc1	2	14	13	18	16	17
N/C(=N\OC(=O)CCc1ccccc1)c1cccc(Br)c1	67*	6	6	4	17	8
COCCNC(=O)CSc1cc(-c2ccccc2)c2ccc(OC)cc2n1	1	1	4	30*	4	6
O=C(COC(=O)C12CC3CC(CC(Cl)(C3)C1)C2)Nc1ccccc1	35*	60*	/	5	/	8
Cc1ccc(-n2c(O)c(/C=N/Nc3ccc(S(=O)(=O)N4CCOCC4)cc3[N+](=O)[O-])c3ccccc3c2=O)c(C)c1	64*	34*	-2	2	-9	18
SMILES	PAFAH1B2 inh	PAFAH2 FP inh	EBNA-1 inh	pPAFAH FP inh	ZTA DNA inh	PAFAH1B3 inh
COc1ccc2nc(NC(=O)c3cccc(-c4cc5ccccc5oc4=O)c3)sc2c1	-9	-15	44*	3	14	-9
CC(C)OC(=O)c1cccc(NC(=O)CSc2nnc(N)s2)c1	-6	-5	2	2	8	5
CCOC(=O)N1CCC(N2CCN(S(=O)(=O)c3ccc(Cl)cc3)CC2)CC1	29*	5	22	0	-7	0
CCOC(=O)c1c(NC(=O)CSc2nnc(C)c(=O)[nH]2)sc(C)c1-c1ccc(C)cc1	3	-1	6	29*	10	-1
NCCNC[C@@H]1COC2(CCCCCCCCCCC2)O1	/	/	-2	1	18	/
Cc1nonc1CN(C)C(=O)c1cc(COc2ccc(F)cc2Cl)on1	-6	-6	-2	26*	-5	14
O=C(O[C@@H]1OC2COC(=O)c3cc(O)c(O)c(O)c3-c3c(cc(O)c(O)c3O)C(=O)O[C@@H]([C@H]1O)[C@@H]2O)c1cc(O)c(O)c(O)c1	26*	59*	4	75*	-19	37*
COC(=O)c1ccc(/C(O)=C(\C#N)c2nc3ccccc3s2)cc1	23	8	-12	9	-2	4
CC(=O)c1cccc(NC(=O)c2ccc(NC(=O)CCS(=O)(=O)c3cccs3)cc2)c1	-2	-10	5	-3	13	-2
CN(C)CC/C=C1/c2ccccc2COc2ccccc21	/	/	6	1	-3	/
Cn1c(N)c(C(=O)COC(=O)/C=C/c2ccc(Cl)cc2Cl)c(=O)n(C)c1=O	/	/	/	-4	/	/
O=C(CCS(=O)(=O)c1ccc2c(c1)NC(=O)CS2)NCCc1ccccc1	2	3	3	5	-12	8
Cc1ccc(-c2ccc(/C=C/C(=O)c3ccccc3)o2)cc1	-3	-4	0	17	18	3
O=C1CC(=C2c3ccccc3-c3ccccc32)C(=O)N1CCN1CCN(c2cccc(Cl)c2)CC1	-2	-6	16	26*	2	1
Cc1ccc(SCCC(=O)OCC(=O)Nc2ccc(C(N)=O)cc2)cc1	26*	13	/	8	-5	1
CCOc1ccc(N2C(=O)CS/C2=C(\C(Cl)=C(Cl)Cl)[N+](=O)[O-])cc1	2	0	8	28*	-3	11
Cc1ccccc1-n1c(C)cc(/C=C2/C(=N)N3C(c4ccccc4)=CSC3=NC2=O)c1C	-13	-8	-4	-1	17	-16
CN(C)S(=O)(=O)c1cccc(NC(=S)NNC(=O)c2cc3ccccc3cc2O)c1	8	15	/	28*	-5	7
CC(C)C(NC(=O)OCc1ccccc1)C(=O)NC1CCCCC1 (configuration not stated)	2	-5	-2	0	2	-4
Cc1ccc(C)c(NC(=O)COc2coc(CN3CCc4ccccc4C3)cc2=O)c1	3	3	-2	8	10	1
COc1ccccc1OCCC(=O)OCC(=O)Nc1ncc(Cl)cc1Cl	0	15	-8	26*	3	0
